# Measured values reported in the supplement of paper PMC6897291.
# Key:
# U-2932 [1] = test: growth inhibition by drug alone (1 - RLU/untreated control) (fraction); higher = stronger inhibition; settings: 177Lu-lilotomab satetraxetan 0 ug/ml
# Outline: (§1)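 RIVA or U-2932 cells were left untreated or pretreated for 18 h with a radiolabelled anti-CD37 antibody conjugate (~600 MBq/mg) at 0.5 µg/ml for RIVA or 1 µg/ml for U-2932. The cells were then washed and seeded at 3,000 cells/well on plates pre-printed with the Selleck Cambridge Cancer Compound library, dosed at 10/100 nM for RIVA and 10/1,000 nM for U-2932. From day 3, RealTime-Glo luminescence was read daily after 1 h at 37°C. Growth inhibition was taken as one minus RLU over the mean of the untreated no-drug wells, of which there were 48 per plate.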
# RIVA [2] = test: as above; settings: 177Lu-lilotomab satetraxetan 0 ug/ml
# Outline: as §1
# U-2932 [3] = test: growth inhibition by drug plus 177Lu-lilotomab satetraxetan (1 - RLU/untreated control) (fraction); higher = stronger inhibition; settings: 177Lu-lilotomab satetraxetan 1 ug/ml
# Outline: as §1
# RIVA [4] = test: as above; settings: 177Lu-lilotomab satetraxetan 0.5 ug/ml
# Outline: as §1
SMILES,"growth inhibition by drug alone (U-2932 [1]; 10 nM, time (day): 3)","growth inhibition by drug alone (U-2932 [1]; 10 nM, time (day): 4)","growth inhibition by drug alone (U-2932 [1]; 10 nM, time (day): 5)","growth inhibition by drug alone (U-2932 [1]; 10 nM, time (day): 6)","growth inhibition by drug alone (U-2932 [1]; 1000 nM, time (day): 3)","growth inhibition by drug alone (U-2932 [1]; 1000 nM, time (day): 4)","growth inhibition by drug alone (U-2932 [1]; 1000 nM, time (day): 5)","growth inhibition by drug alone (U-2932 [1]; 1000 nM, time (day): 6)","growth inhibition by drug alone (RIVA [2]; 10 nM, time (day): 3)","growth inhibition by drug alone (RIVA [2]; 10 nM, time (day): 4)","growth inhibition by drug alone (RIVA [2]; 10 nM, time (day): 5)","growth inhibition by drug alone (RIVA [2]; 10 nM, time (day): 6)","growth inhibition by drug alone (RIVA [2]; 100 nM, time (day): 3)","growth inhibition by drug alone (RIVA [2]; 100 nM, time (day): 4)","growth inhibition by drug alone (RIVA [2]; 100 nM, time (day): 5)","growth inhibition by drug alone (RIVA [2]; 100 nM, time (day): 6)","growth inhibition by drug plus 177Lu-lilotomab satetraxetan (U-2932 [3]; 10 nM, time (day): 3)","growth inhibition by drug plus 177Lu-lilotomab satetraxetan (U-2932 [3]; 10 nM, time (day): 4)","growth inhibition by drug plus 177Lu-lilotomab satetraxetan (U-2932 [3]; 10 nM, time (day): 5)","growth inhibition by drug plus 177Lu-lilotomab satetraxetan (U-2932 [3]; 10 nM, time (day): 6)","growth inhibition by drug plus 177Lu-lilotomab satetraxetan (U-2932 [3]; 1000 nM, time (day): 3)","growth inhibition by drug plus 177Lu-lilotomab satetraxetan (U-2932 [3]; 1000 nM, time (day): 4)","growth inhibition by drug plus 177Lu-lilotomab satetraxetan (U-2932 [3]; 1000 nM, time (day): 5)","growth inhibition by drug plus 177Lu-lilotomab satetraxetan (U-2932 [3]; 1000 nM, time (day): 6)","growth inhibition by drug plus 177Lu-lilotomab satetraxetan (RIVA [4]; 10 nM, time (day): 3)","growth inhibition by drug plus 177Lu-lilotomab satetraxetan (RIVA [4]; 10 nM, time (day): 4)","growth inhibition by drug plus 177Lu-lilotomab satetraxetan (RIVA [4]; 10 nM, time (day): 5)","growth inhibition by drug plus 177Lu-lilotomab satetraxetan (RIVA [4]; 10 nM, time (day): 6)","growth inhibition by drug plus 177Lu-lilotomab satetraxetan (RIVA [4]; 100 nM, time (day): 3)","growth inhibition by drug plus 177Lu-lilotomab satetraxetan (RIVA [4]; 100 nM, time (day): 4)","growth inhibition by drug plus 177Lu-lilotomab satetraxetan (RIVA [4]; 100 nM, time (day): 5)","growth inhibition by drug plus 177Lu-lilotomab satetraxetan (RIVA [4]; 100 nM, time (day): 6)"
Oc1ccc(Nc2nc(-c3ccc(Cl)cc3)cs2)cc1,0.0714,0.0415,-0.0308,-0.079,0.00763,0.0746,-0.00976,-0.13,-0.021,-0.0647,-0.176,-0.522,-0.28,-0.263,-0.403,-0.57,-0.0159,0.00418,0.0159,-0.00943,0.0757,0.243,0.237,0.277,0.383,0.501,0.516,0.539,0.158,0.298,0.304,0.293
O=C(Nc1cccnc1)N1CCC(Cc2cccc(Oc3ccc(C(F)(F)F)cn3)c2)CC1,0.144,0.101,-0.0107,-0.0195,0.779,0.796,0.833,0.872,0.473,0.369,0.37,0.34,-0.00381,0.0224,0.0325,-0.0255,0.152,0.18,0.262,0.319,0.299,0.291,0.395,0.544,0.71,0.692,0.714,0.718,0.554,0.566,0.583,0.595
CCNC(=O)c1noc(-c2cc(C(C)C)c(O)cc2O)c1-c1ccc(CN2CCOCC2)cc1,0.0556,0.0532,-0.00948,0.11,0.942,0.972,0.981,0.982,0.0724,-0.0275,-0.068,-0.156,0.971,0.977,0.978,0.975,0.117,0.0968,0.0861,0.245,0.936,0.973,0.981,0.984,0.398,0.414,0.469,0.516,0.982,0.988,0.988,0.988
COc1ccc(CCN2CCN(CCCc3ccccc3)CC2)cc1OC,0.0269,-0.00972,-0.0184,-0.287,-0.032,-0.091,-0.153,-0.298,-0.0905,-0.186,-0.542,-0.55,-0.612,-0.501,-0.797,-0.809,-0.0743,-0.0209,0.0479,0.0237,0.0208,0.0062,0.0376,0.127,0.23,0.322,0.343,0.385,0.0167,0.137,0.119,0.162
Nc1cccc2c1CN(C1CCC(=O)NC1=O)C2=O (centres undefined) [Lenalidomide],0.0697,0.0182,-0.0235,0.0966,0.122,0.186,0.18,0.309,-0.0108,-0.0398,-0.0471,-0.0439,-0.101,-0.141,-0.183,-0.226,0.069,0.101,0.148,0.257,0.215,0.263,0.303,0.434,0.534,0.564,0.587,0.589,0.428,0.481,0.499,0.508
CN(c1ncccc1CNc1nc(Nc2ccc3c(c2)CC(=O)N3)ncc1C(F)(F)F)S(C)(=O)=O,0.161,0.0909,0.0358,-0.183,0.299,0.457,0.571,0.694,-0.0233,0.0431,-0.0513,-0.296,-0.0725,0.0108,0.00901,-0.0367,0.066,0.111,0.2,0.224,0.23,0.336,0.426,0.546,0.592,0.636,0.671,0.663,0.458,0.565,0.566,0.569
C[C@H](NC(=O)Cc1cc(F)cc(F)c1)C(=O)N[C@@H]1C(=O)N(C)c2ccccc2-c2ccccc21,-0.0485,-0.0319,-0.0413,0.0451,-0.0641,-0.0187,-0.0724,-0.157,-0.258,-0.261,-0.314,-0.599,-0.307,-0.355,-0.331,-0.429,-0.062,-0.041,-0.0625,-0.0177,-0.026,0.0466,0.00781,-0.0375,0.291,0.422,0.458,0.48,0.298,0.4,0.412,0.389
OCCn1cc(-c2cnc3nnn(Cc4ccc5ncccc5c4)c3n2)cn1,0.0403,0.00489,-0.0584,-0.156,-0.178,-0.0659,-0.175,-0.214,0.0383,0.00592,-0.0414,-0.165,-0.319,-0.278,-0.299,-0.402,-0.0346,0.043,0.0857,0.105,0.0296,0.08,0.0788,0.176,0.521,0.575,0.599,0.603,0.384,0.474,–,–
